Hit rate of the full screen: of about 370,000 compounds, about 4,100 (1.1%) were called active. Many of the other results were omitted from the sample, so actives are more common in it than they were. A number with no mark means an inactive call.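 How the source made its calls: active means inhibition above the mean over all tested compounds plus 3 SD (cut at about 3.6% in these data); inactive means the rest.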
test: DAX1 (NR0B1) inhibitors on StAR promoter, primary screen, cell-based, luminescence, SF-1 (NR5A1), full-length DAX-1 (AID 652010); conditions: HEK293T StAR-luciferase reporter, SF-1/DAX-1 repression relief; at 6.8 µM; active compounds read high;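 further: 0% = DAX-1 cells with DMSO and 100% = cells lacking DAX-1 with DMSO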

| SMILES | inhibition |
| --- | --- |
| CCCCCCCCNS(=O)(=O)/C=C/c1cc(C)ccc1CNC(=O)OC(C)(C)C | -1.91% |
| COc1ccc(CCC(=O)OCC(=O)Nc2ccc(C)c(S(=O)(=O)N(C)C)c2)cc1 | 1.11% |
| COc1ccc(C(=O)CSc2nnc(NC(=O)C3CC(=O)N(c4cccc(OC)c4)C3)s2)cc1 (configuration not stated) | -0.22% |
| O=C(CCS(=O)(=O)c1cccc2nsnc12)N1CCN(c2ccccc2F)CC1 | 0.3% |
| O=C1N(c2ccccc2)C(=Nc2ccccc2)SC12CC2 | -0.44% |
| Fc1ccc2cnc(-c3ccccc3)cc2c1 | 9.42% (active) |
| COC(=O)[C@]12C[C@H](CC(=O)NCCc3ccccc3OC)C(=O)N(Cc3ccccc3)C1=C[C@H](C(C)C)O[C@@H]2C1CC1 | 0.15% |
| Cc1cc(N=Nc2ccc3ccccc3c2)ccc1O | 4.24% (active) |
| O=C(NC1CCC1)c1ccc(C#CC2CC2)cn1 | 3.08% |
| Cc1ccc(OCc2nnc(SC/C=C/c3ccccc3)n2Cc2ccco2)cc1 | -0.46% |
| Cn1cccc1C(=O)OCC(=O)NCCc1ccccc1 | 0.5% |
| CCOc1ccc(-n2c(SCC(=O)Nc3cc(C)c(NC(=O)c4ccccc4)cc3OC)nnc2-c2cccs2)cc1 | -3.08% |
| O=C(NCCOc1ccccc1)c1ccccc1F | 6.99% (active) |
| O=S1(=O)c2c(cccc2N2CCCC2)O[C@H](COCc2ccccc2)CN1C1CC1 | -1.16% |
| N#Cc1c(NC(=O)C2CCCO2)sc2c1CCCCC2 (configuration not stated) | 3.86% (active) |
| Cc1ccc(C(=O)NNC(=O)c2ccc3c(c2)OCCO3)cc1 | 5.23% (active) |
| Cc1ccc(OCCOc2cccc(/C=N/NC(N)=O)c2)cc1 | 0.53% |
| CCCC[C@H](C(=O)N(CC)c1ccccc1)[C@@H](O)c1ccc2ccccc2c1 | -1.35% |
| O=C(NCC1(N2CCCCC2)CCCCC1)c1ccc(NS(=O)(=O)c2ccc(F)cc2)cc1 | 10.6% (active) |
| Cc1cc(C)cc(NC(=O)NC2CCCCCCC2)c1 | 3.33% |
| CS(=O)(=O)N(CC(=O)N/N=C/c1ccccn1)c1ccc(Oc2ccccc2)cc1 | -0.11% |

| SMILES | inhibition |
| --- | --- |
| COc1ccc2nc(-c3ccccn3)ccc2c1 | 15.7% (active) |
| CN(CC(=O)Nc1cccc(F)c1)C(=O)C1CC(=O)N(CCc2ccccc2)C1 (configuration not stated) | 4.19% (active) |
| COc1cccc(N2CCN(CC(=O)N(C)Cc3ccc(F)cc3)CC2)c1 | -0.23% |
| CC(=NNC(N)=O)C1CC2CCC1CC2 (configuration not stated) | 1.47% |
| CCOc1cc(/C=N/NC(=O)c2ccc(CSc3nncn3C)cc2)ccc1OCC(=O)N1CCOCC1 | 0.55% |
| CCNc1nc(-c2cc3ccccc3o2)cs1 | 4.18% (active) |
| O=C(CCl)NC1CCCCN(Cc2cccc(C(F)(F)F)c2)C1=O (configuration not stated) | -3.93% |
| CCCC(=O)C1=C(N(C)c2ccccc2)CC(C)(C)C(C(=O)OC)C1=O (configuration not stated) | 0.24% |
| O=C(Nc1ccc2nc3n(c(=O)c2c1)CCCC3)c1ccc(Cl)nc1 | -1.19% |
| COc1cc(/C=C/CO)cc(OC)c1O[C@@H]1O[C@H](CO)[C@@H](O)[C@H](O)[C@H]1O | 0.72% |
| O=C(NC1CCc2ccccc21)C12CN(Cc3ccccc3)CC1C(c1cccc([N+](=O)[O-])c1)=NO2 (configuration not stated) | -0.99% |
| CCOC(=O)C1(Cc2ccccc2)CCN(Cc2cn(C(C)=O)c3ccccc23)CC1 | -0.4% |
| COc1ccc2c(C(C)c3ccc(N)cc3)cn(C)c2c1 (configuration not stated) | 0.02% |
| O=C(Nc1ccc2oc(-c3ccccc3F)nc2c1)c1ccco1 | 4.4% (active) |
| CC(C)Cc1cc(C(=O)Nc2cc(Br)ccc2O)no1 | 1.06% |
| COC(=O)[C@]12C[C@H](CC(=O)N3CCOCC3)C(=O)N(Cc3ccc(Cl)cc3Cl)C1=C[C@H](COCc1ccccc1)O[C@@H]2C | -0.57% |
| COc1ccccc1CCNC(=O)C1CCN(c2nc(C)cc(C)n2)CC1 | -0.06% |
| O=C(NCC1CCCO1)c1ccc(S(=O)(=O)Nc2ccc(F)cc2)cc1 (configuration not stated) | 0.67% |
| O=C1CCC2(CCC(c3ccc(Cl)cc3)CC2)N1CCO (configuration not stated) | -1.36% |
| CC(=O)C1(C(=O)Nc2nccs2)CC(c2ccccc2C(F)(F)F)=NO1 (configuration not stated) | -0.45% |
| CCOc1ccc(NC(=O)COc2ccc(S(=O)(=O)N3CCCC3)cc2)cc1 | -0.61% |

| SMILES | inhibition |
| --- | --- |
| Cc1cc(N)n2nc(-c3ccc(C(C)(C)C)cc3)cc2n1 | 5.95% (active) |
| CCc1c(-c2ccccc2OC)ncn1CCc1ccccc1OC | -2.14% |
| O=C(CSc1nnc(CNC(=O)c2ccc(F)cc2)o1)Nc1ccc2c(c1)OCO2 | -1.07% |
| C[C@@H](NC(=O)c1ccccc1OCC(=O)Nc1ccc(I)cc1)C(=O)N(C)Cc1ccccc1 | -1.33% |
| O=C(c1ccco1)N1CCN(C(=O)c2cc(-c3ccccc3F)no2)CC1 | 0.38% |
| Cc1ccc(/C=N/NC(=O)c2sccc2OCc2ccc(F)cc2)cc1 | -0.5% |
| CN(CCc1ccccc1)C(=O)Cn1nc(-c2ccccc2)ccc1=O | -1.5% |
| Nc1c(C(=O)Nc2ccc3c(c2)OCCO3)nnn1Cc1ccccc1 | 11.8% (active) |
| Cc1ccc(-c2nc3ccc(Cl)cn3c2Cc2ccccc2)cc1 | 4.09% (active) |
| COc1ccc(/C=C2\CC3(OC(C)=O)CCCN2C3)cc1 (configuration not stated) | 1.13% |
| CN(Cc1ccccc1)C(=O)COC(=O)/C=C/c1ccc2c(c1)OCO2 | 0.06% |
| COc1ccc2cc(CCl)c(Cl)nc2c1 | -0.14% |
| O=C(NCCc1ccccn1)c1nc(Cn2cc([N+](=O)[O-])cn2)no1 | 0.2% |
| O=C(NCc1cccs1)c1ccc2c(c1)ncn2C1CCCC1 | 0.35% |
| O=C(NN=CC=Cc1ccccc1)C(O)C(O)C(=O)NN=CC=Cc1ccccc1 (configuration not stated) | 0.1% |
| CCCNC(=O)C1CC(=O)N(c2ccc(OCC(=O)Nc3cccc(C)c3C)cc2)C1 (configuration not stated) | 0.23% |
| CC(NCc1ccco1)C(=O)N1CCCCC1 (configuration not stated) | -0.66% |
| CS(=O)(=O)N(CC(=O)Nc1ccc(F)cc1)C1CCCCC1 | -0.02% |
| Cc1ccc(NC(=O)Nc2cc(C)nn2-c2ccccc2)cc1 | -0.81% |
| CN(Cc1ccccc1Cl)C(=O)C1CCC(=O)N(CCc2cccc(F)c2)C1 (configuration not stated) | 0.69% |
| O=C(CCc1ccccc1F)N1CCN(c2ccccc2)CC1 | -0.1% |

| SMILES | inhibition |
| --- | --- |
| O=C1Nc2ccccc2C1=NN=Cc1ccco1 | -1.23% |
| COc1ccc(CNC(=O)c2cc(C(=O)C3CC3)c[nH]2)cc1 | -2.24% |
| C[C@@H]1ON(C)[C@H]2C[C@H]3c4cc(N5CCOCC5)ccc4CCN3C[C@@H]12 | 0.27% |
| NN=C(NN=Cc1ccccc1)c1ccccc1 | 0.41% |
| COC(=O)C1CN(CCc2ccccc2)CCS(=O)(=O)N1Cc1ccc(F)cc1 (configuration not stated) | -0.43% |
| COC(=O)c1cc(S(=O)(=O)N2CCN(c3ccccc3C)CC2)cn1C | -1.02% |
| COc1cc(Cl)ccc1OCc1cc(C(=O)N2CC[C@@H]3CCCC[C@H]3C2)no1 | 3.53% |
| CC(C)c1ccc(/C=C2\NC(=O)NC2=O)cc1 | 0.05% |
| Cc1ccc(-n2c(SCC(=O)Nc3cccc4ccccc34)nnc2-c2ccccn2)cc1 | -0.57% |
| O=C(NCCc1ccc(F)cc1)c1ccc2nccnc2c1 | 7.15% (active) |
| COc1cc(C(C)=O)ccc1OC(=O)CN1C(=O)c2ccccc2C1=O | -0.4% |
| O=C(NCCCCCCCCCNC(=O)C(F)(F)F)C(F)(F)F | 0.58% |
| COc1cccc(NC(=O)C/C(C)=N/NC(=O)C2CCCCC2)c1 | -0.19% |
| Cc1cc(NC(=O)CSC2=NS(=O)(=O)c3cc(Cl)ccc3N2)no1 | -0.79% |
| O=c1oc(-c2ccccc2NS(=O)(=O)c2ccc(Cl)cc2)nc2ccccc12 | 0.22% |
| CC(C)c1ccc(C=NNc2ccc([N+](=O)[O-])cn2)cc1 | 4.69% (active) |
| C=CCN1C(=O)[C@@H](CC(=O)NCCCOCCCC)[C@]2(C(=O)OCC)CCCCC/C=C/12 | 0.1% |
| Cc1cc(NC(=O)COn2nnc3ccccc32)no1 | 0.82% |
| O=C1Nc2ccccc2OC1CC(=O)N1CCCCCCC1 (configuration not stated) | -0.39% |

Source: PubChem BioAssay AID652010 (The Scripps Research Institute Molecular Screening Center, 2013)
